# Results from the supplement of paper PMC10338343.
# ± gives the standard deviation.
# How the values were obtained:
# [1] = tested on: MILI (PIWIL2) piRISC loaded with L1MC piRNA (26 nt); assay: pre-steady-state target cleavage rate (min^-1); guide: L1MC piRNA 5'p-UAACUAAAUACUAUGCAAGCUGUAGG; higher = faster piRNA-guided slicing of the target; details: auxiliary factor: 500 nM mouse GTSF1;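 also: 1 nM active piRISC with 0.1 nM target library at 33 °C single turnover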
# Outline: (§1)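 At 33 °C in HEPES–potassium acetate buffer, a transcribed, DNA-blocked target RNA library […] was exposed for 0–8 or 0–960 min to 1 nM active affinity-purified piRISC carrying a single synthetic guide, with or without 500 nM GTSF1 partner protein. Uncleaved targets were sequenced and normalised to depth and to weakly complementary targets. With three trials pooled and k3 capped at 0.0001 min^-1, a burst-and-steady-state fit produced the pre-steady-state cleavage rate.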
# [2] = tested on: EfPiwi piRISC loaded with L1MC piRNA (26 nt); assay: pre-steady-state target cleavage rate (min^-1); auxiliary factor: 500 nM Ephydatia muelleri Gtsf1; guide: L1MC piRNA 5'p-UAACUAAAUACUAUGCAAGCUGUAGG; MIWI and MILI are mouse PIWI proteins and EfPiwi is from a freshwater sponge; tags in brackets are library labels; higher = faster piRNA-guided slicing of the target
# Outline: as §1
Sequence,pre-steady-state target cleavage rate [1],pre-steady-state target cleavage rate [2]
UCCUCCUACAGCUUGCACUAGUAUUUAGUUA,0.0877 ± 0.019,0.0137 ± 0.0056
UCCUCCUACAGCUUGCAUAGUAUAAAGAAA,0.0951 ± 0.023,0.00289 ± 0.0018
UCCUGGAACAGCUUGCAUUGUAUUUAGAUA,0.149 ± 0.019,0.00313 ± 0.0017
UCCUCCUACAGCAAGCAUAGUAUUUAGUAA,0.238 ± 0.02,0.00371 ± 0.0026
UCCUCCUAGAGCUUGCAUAGUAUUUAGAAA,0.069 ± 0.016,0.00517 ± 0.0019
UCCUGCAUCAGCUUGCAUAGUAUUUAGAAA,0.127 ± 0.022,0.00393 ± 0.0017
UCCUCCAACAGCUUGCAUAGUAUUUAGAAA,0.147 ± 0.023,0.00461 ± 0.0019
UCCUGCUUCAGCUUCCAUAGUAUUUAGUUA,0.0549 ± 0.018,0.00322 ± 0.0013
UCCUGGAACAGCUAGCAUACUAUUUAGUUA,0.0692 ± 0.011,0.0045 ± 0.0019
UCCUCCUACAGCUUGCAUAGUAUUUAUUA,0.0949 ± 0.023,0.00539 ± 0.0031
UCCUGGUACAGGUUGCAUAGAAUUUAGUUA,0.0804 ± 0.021,0.00277 ± 0.0022
UCCUGGAACAGCAUGCAUAGUAUUUUGUUA,0.116 ± 0.017,0.00267 ± 0.0022
UCCUCCUACAGGUUGCAUAGAAUUUAGUUA,0.0405 ± 0.0092,0.0062 ± 0.0014
UCCUGGUACAGCUUGCAUAGUAUUUAGAAA,0.162 ± 0.03,0.00435 ± 0.0017
UCCUGCUACAGCUUGCAUAGUAUUAUGUUA,0.231 ± 0.047,0.00406 ± 0.002
UCCUGGUACAGCUUGCAUUGUAUUUAGAUA,0.0565 ± 0.016,0.00292 ± 0.0018
UCCUCCUACAGCUUGCAUAGUAUUUAGCUUA,0.253 ± 0.075,0.00683 ± 0.0027
UCCUCCUACUCGUUGCAUAGUAUUUAGAAA,0.076 ± 0.019,0.004 ± 0.0035
UCCUCCUAGAGCUUGCAUAGUAUUUUCAAA,0.0731 ± 0.019,0.00252 ± 0.0022
UCCUCCUACAGCUUGCAUAGUUUUUAGAUA,0.0768 ± 0.022,0.00341 ± 0.0022

Sequence,pre-steady-state target cleavage rate [1],pre-steady-state target cleavage rate [2]
UCCUGCUACACCUUGCAUAGUAUUUACUUA,0.102 ± 0.034,0.00306 ± 0.003
UCCUGGUACAGCUUGCAUAGUAUUAACAAA,0.0231 ± 0.0084,0.00261 ± 0.0023
UCCUGGUACAGCUUGCAAAGUAUUUAGAUA,0.118 ± 0.021,0.00431 ± 0.0026
UCCUGCUACAGCUUGCAUAGUAUAUACAAA,0.0701 ± 0.019,0.00238 ± 0.0022
UCCUCCUACACCUUGCAUAGUAUUUACUUA,0.128 ± 0.038,0.00326 ± 0.0032
UCCUGCUACAGCUUGGAUACUAUUUAGUUA,0.0884 ± 0.018,0.00633 ± 0.0024
UCCUGGAUGACCUUGCAUAGUAUUUAGAUA,0.115 ± 0.034,0.00355 ± 0.0027
UCCUGGAACAGCUUGCAUAGUAUUUAUUUA,0.113 ± 0.026,0.00534 ± 0.0034
UCCUCCUAGAGCUUGCAUAGUAUUAAGUUA,0.279 ± 0.035,0.00604 ± 0.0026
UCCUGGAUGAGCUUGCAUAGUAUUUACUAA,0.00674 ± 0.0044,0.00198 ± 0.002
UCCUCGUACAGCUUGCAUAGAAUUUAGUUA,0.0473 ± 0.0079,0.00771 ± 0.0018
UCCUGGAUCAGCUUGGAUAGUAUUUUGUUA,0.117 ± 0.021,0.00346 ± 0.0027
UCCUCGAUCAGCUUGCAUAGUAUUUACAAA,0.135 ± 0.026,0.00554 ± 0.003
UCCUGCUACAGCUAGCAUAGAAUUUAGUUA,0.0821 ± 0.018,0.00327 ± 0.0022
UCCUGGAUGAGCUUGCAUAGUAUUUACAAA,0.0638 ± 0.018,0.00416 ± 0.0028
UCCUGCUACAGCUUGCAUACUAUUUUGUUA,0.0252 ± 0.0096,0.00432 ± 0.0019
UCCUGCUUGUGCUUGCAUAGUAUUUAGAAA,0.0115 ± 0.0056,0.00373 ± 0.0022
UCCUGGAACAGCUUGCAUAGUAUUUUGUUA,0.154 ± 0.029,0.00368 ± 0.0018
UCCUCGAUCAGCUUGCAUAGUAUUUAGAAA,0.115 ± 0.02,0.00579 ± 0.0018
UCCUCCUUGUGCUUGCAUAGUAUUUAGAAA,0.0325 ± 0.0085,0.00387 ± 0.0022

Sequence,pre-steady-state target cleavage rate [1],pre-steady-state target cleavage rate [2]
UCCUCCUACAGCUAGCAUAGUAUUUACAAA,0.0849 ± 0.018,0.00397 ± 0.0031
UCCUGGAUCAGCAUCCAUAGUAUUUAGUUA,0.103 ± 0.022,0.00269 ± 0.0023
UCCUGGAACAGCUUGCAUAGUAUUUUCUUA,0.0439 ± 0.014,0.00388 ± 0.0027
UCCUCCUACACCUUCCAUAGUAUUUAGUUA,0.0308 ± 0.014,0.00329 ± 0.0018
UCCUCGUACAGCUUGCAUAGUAUUUACAAA,0.105 ± 0.025,0.00271 ± 0.0024
UCCUCCUACAGGUUGCAUAGUAUUUUCAAA,0.0497 ± 0.013,0.00306 ± 0.0021
UCCUGGUACAGCUUGCAUAGAAUUAAGUUA,0.0989 ± 0.03,0.00454 ± 0.0027
UCCUGGUACAGCUUGCAUUGUAAUUAGUUA,0.0918 ± 0.016,0.00313 ± 0.0023
UCCUGGAACAGCUUGCAUAGUUAUUAGUUA,0.0369 ± 0.0099,0.00251 ± 0.0017
UCCUGCUACAGCUUGCAAAGUAUUUAGAUA,0.0895 ± 0.012,0.00421 ± 0.0024
UCCUCCUACAGCUUGCAUAGUUUUAAGUUA,0.0543 ± 0.012,0.00431 ± 0.0024
UCCUGGAUCAGCUUGCAUAGUAUAUAGUAA,0.189 ± 0.019,0.00291 ± 0.0023
UCCUGGAUCAGCUUGCAUACUAUUUACUUA,0.0867 ± 0.02,0.00362 ± 0.0032
UCCUGCUACAGCUAGCAUAGUAUUUAGAAA,0.227 ± 0.051,0.00418 ± 0.0021
UCCUCCUACAGCAUCCAUAGUAUUUAGUUA,0.175 ± 0.042,0.00359 ± 0.0017
UCCUGGAUGUGCUUGCAUAGUAUUUACGUUA,0.129 ± 0.026,0.00702 ± 0.0042
UCCUGGAUGAGCUUGCAUAGUAUUUAUUA,0.0142 ± 0.0067,0.00268 ± 0.0022
UCCUCCUACAGCUUGCAUAGUAUUGAGUUA,0.133 ± 0.026,0.00534 ± 0.002
UCCUGGAACAGCUUGCAUAGUAUUAAGAUA,0.0769 ± 0.019,0.00257 ± 0.0022
UCCUCCUACAGCUUGCAUAGUAAAAUCAAA,0.0893 ± 0.023,0.0042 ± 0.0034
